Values joined by “and” are separate entries in the source; they are usually repeats but may differ in a detail not shown here. Identical values can stand only once. Records with an inconclusive call do not appear. The source holds several records for some structures; these can differ, active in one and inactive in another. Active and inactive are the calls of the source. Unless noted, calls come from the whole dose curve; as a rule, active = well fitted curve in the direction sought with a large enough effect in the repeat runs; inconclusive = weak or mixed curves; inactive = no such curve, though single readings can be large; an effect the other way counts as inactive or inconclusive.
Assays:
[1] = qHTS RealTime-Glo MT Cell Viability Assay in HEK293 cells - 24 hour (AID 1224886); note: nearly all actives have a fitted effect of over 50% in size; note: potency is the fitted concentration of half-maximal effect
Procedure, shortened: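 Quantitative high-throughput screen of the Tox21 10K library in HEK293: cells and RealTime-Glo reagents plated together, compound added at 5 h, luminescence monitored through 40 h at 37 C.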

[2] = qHTS RealTime-Glo MT Cell Viability Assay in HEK293 cells - 8 hour (AID 1224887); note: top concentration of the series differs between compounds; nearly all actives have a fitted effect of over 50% in size
Procedure, shortened: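 qHTS format; HEK293 cells with NanoLuc/prosubstrate reagent, 37 C/5% CO2 for 5 h pre-dosing; compounds 23 nL in DMSO; luminescence at each time point reflects viable cells.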

[3] = A CellTox Green Cytotoxicity Assay to monitor cytotoxicity in HEK293 cells - 16 hour (AID 1224888); note: nearly all actives have a fitted effect of over 35% in size
Procedure, shortened: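 Each value comes from one timepoint of a single continuous run in which HEK293 cells with CellTox Green were exposed to compound for up to 40 h at 37 C, dye fluorescence rising with cell death.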

[4] = qHTS RealTime-Glo MT Cell Viability Assay in HepG2 cells - 0 hour (AID 1224889); note: nearly all actives have a fitted effect of over 50% in size
Procedure, shortened: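 Compound treatment began 5 h after plating HepG2 cells (600/well) with NanoLuc luciferase and prosubstrate. Plates stayed at 37 C for 40 h; luminescence was captured at six time points, 0 h through 40 h.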

[5] = A CellTox Green Cytotoxicity Assay to monitor cytotoxicity in HepG2 cells - 8 hour (AID 1224890); note: nearly all actives have a fitted effect of over 45% in size
Procedure, shortened: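 Continuous culture of HepG2 cells with a membrane-impermeant DNA dye; rising fluorescence marks dead cells. Compound exposure lasted up to 40 h at 37 C, with reads every 8 h from 0 h.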

[6] = qHTS assay to identify small molecule antagonists of the estrogen receptor alpha (ER-alpha) signaling pathway using the BG1 cell line in the presence of 0.1 nM 17-beta-estradiol - cell viability counter screen (AID 1259241); note: nearly all actives have a fitted effect of over 40% in size
Procedure, shortened: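 Following 5 days in phenol red-free medium with charcoal-stripped serum, VM7Luc4E2 cells received test compounds alongside 0.1 nM 17beta-estradiol (final) at 37C for 22 hr. Live cells were then quantified via protease-substrate fluorescence.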

[7] = qHTS assay to identify small molecule antagonists of the androgen receptor (AR) signaling pathway using the MDA cell line in the presence of 0.5 nM R1881 - cell viability counter screen (AID 1259242); note: nearly all actives have a fitted effect of over 45% in size
Procedure, shortened: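 Fluorescence from CellTiter-Fluor, which reports protease activity of live cells, was read 30 min after reagent addition to MDA-kb2 cells that had been incubated 16 hr with compound and 0.5 nM R1881.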

[8] = molecular target: Estrogen receptor (Homo sapiens) (UniProt P03372); experiment: qHTS assay to identify small molecule antagonists of the estrogen receptor alpha (ER-alpha) signaling pathway using the BG1 cell line in the presence of 0.1 nM 17-beta-estradiol (AID 1259244); note: nearly all actives have a fitted effect of over 50% in size
Chain of Estrogen receptor (Homo sapiens) (P03372 whole entry, looked up): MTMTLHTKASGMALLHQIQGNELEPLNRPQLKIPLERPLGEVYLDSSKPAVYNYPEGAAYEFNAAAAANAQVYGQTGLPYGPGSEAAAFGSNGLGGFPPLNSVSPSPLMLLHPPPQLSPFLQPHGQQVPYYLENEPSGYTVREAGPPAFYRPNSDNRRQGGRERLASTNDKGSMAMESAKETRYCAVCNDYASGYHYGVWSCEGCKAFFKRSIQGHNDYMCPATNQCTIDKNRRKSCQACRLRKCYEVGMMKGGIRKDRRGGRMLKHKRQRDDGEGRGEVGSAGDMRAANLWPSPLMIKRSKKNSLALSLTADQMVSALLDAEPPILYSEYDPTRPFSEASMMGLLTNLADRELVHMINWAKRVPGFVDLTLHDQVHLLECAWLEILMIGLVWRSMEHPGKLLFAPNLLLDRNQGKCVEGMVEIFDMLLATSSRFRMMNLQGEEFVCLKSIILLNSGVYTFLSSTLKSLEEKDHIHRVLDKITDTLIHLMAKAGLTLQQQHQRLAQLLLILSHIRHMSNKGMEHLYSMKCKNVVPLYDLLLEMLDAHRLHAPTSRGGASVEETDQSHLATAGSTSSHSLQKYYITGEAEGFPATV
Procedure, shortened: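 Quantitative high-throughput screen in VM7Luc4E2 cells: compound plus 0.1 nM E2 (final), 22 h, 37C, 5% CO2; ONE-Glo added, 30 min room temperature, luminescence measured.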

[9] = qHTS assay to identify small molecule HDAC inhibitors (AID 1259364); note: nearly all actives have a fitted effect of over 45% in size; note: potency is the fitted concentration of half-maximal effect
Procedure, shortened: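 Endogenous HDAC class I/II activity was measured in wild-type HCT-116 cells by HDAC-Glo luminescence after 2 h compound treatment.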

[10] = qHTS assay to identify small molecule HDAC inhibitors - cell viability counter screen (AID 1259365)
Procedure, shortened: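 HCT-116 wild-type, overnight attachment; 2hr drug exposure, 37C; CellTiter-Glo luminescent ATP readout after 30min RT.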

[11] = qHTS assay to identify small molecule agonists of the sonic hedgehog signaling (Shh) pathway - cell viability counter screen (AID 1259366); note: nearly all actives have a fitted effect of over 50% in size
Procedure, shortened: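 Compounds in DMSO were pin-transferred onto 3T3 Gli1-Luc cells that had settled 4hr; plates then stood 24hr at 37C and 5% CO2. One hour before the end, CellTiter-Fluor was added and fluorescence recorded.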

[12] = qHTS assay to identify small molecule antagonists of the sonic hedgehog signaling (Shh) pathway - cell viability counter screen (AID 1259367); note: nearly all actives have a fitted effect of over 55% in size
Procedure, shortened: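 Using CellTiter-Fluor, viability of Gli1-Luc reporter 3T3 cells is read by fluorescence in the wells used for the Shh luciferase assay. Treatment lasts 23 hr with conditioned medium, then reagent 1 hr at 37C.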

[13] = qHTS assay to identify small molecule agonists of the sonic hedgehog signaling (Shh) pathway (AID 1259368; calls by dose curve;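 note: NIH/3T3-derived 3T3Gli1-Luc cells carrying a stable Gli1-driven firefly luciferase reporter; series mostly up to about 92 µM; nearly all actives have a fitted effect of over 15% in size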)
Procedure, shortened: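 Luminescent signal was taken as a measure of Gli1-controlled luciferase expression in stably transfected NIH/3T3-derived cells that had been treated for 24 hr with compounds delivered in DMSO.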

[14] = qHTS assay to identify small molecule antagonists of the sonic hedgehog signaling (Shh) pathway (AID 1259369; calls by dose curve; note: nearly all actives have a fitted effect of over 45% in size; note: potency is the fitted concentration of half-maximal effect)
Procedure, shortened: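 Screening used 3T3Gli1-Luc cells at 2,000 per well, compounds delivered in DMSO, and conditioned medium as agonist stimulus; plates incubated 24hr at 37 C and 5% CO2 before a 30min luciferase step.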

[15] = molecular target: Estrogen receptor beta (Homo sapiens) (UniProt Q92731); experiment: qHTS assay to identify small molecule agonists of the estrogen receptor beta (ER-beta) signaling pathway (AID 1259377; active = well fitted activation curve with a large enough effect in the signal ratio in the repeat runs, not every such curve was filed as active; the % refers to the signal ratio)
Chain of Estrogen receptor beta (Homo sapiens) (Q92731 whole entry, looked up): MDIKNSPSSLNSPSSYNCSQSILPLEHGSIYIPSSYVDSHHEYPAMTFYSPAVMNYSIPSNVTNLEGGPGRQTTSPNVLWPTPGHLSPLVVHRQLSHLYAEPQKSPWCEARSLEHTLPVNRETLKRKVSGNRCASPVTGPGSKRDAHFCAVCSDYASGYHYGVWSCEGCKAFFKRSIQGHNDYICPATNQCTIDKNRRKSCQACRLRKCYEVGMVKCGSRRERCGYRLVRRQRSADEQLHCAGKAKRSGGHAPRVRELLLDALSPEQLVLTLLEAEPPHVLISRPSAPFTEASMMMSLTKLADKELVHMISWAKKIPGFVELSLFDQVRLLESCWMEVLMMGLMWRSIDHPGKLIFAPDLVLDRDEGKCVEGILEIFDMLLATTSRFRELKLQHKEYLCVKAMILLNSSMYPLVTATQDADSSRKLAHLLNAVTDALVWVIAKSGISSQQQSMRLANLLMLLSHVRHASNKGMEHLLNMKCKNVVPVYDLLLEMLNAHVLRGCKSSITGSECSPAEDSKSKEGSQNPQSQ
Procedure, shortened: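 qHTS in ER-beta-UAS-bla HEK293T cells: 6 hr settling, then 16 hr compound at 37C, then LiveBLAzer substrate 2 h at RT before fluorescence reading.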

[16] = molecular target: Estrogen receptor beta (Homo sapiens) (UniProt Q92731); experiment: qHTS assay to identify small molecule antagonists of the estrogen receptor beta (ER-beta) signaling pathway (AID 1259378; active = well fitted inhibition curve with a large enough effect in the signal ratio in the repeat runs, not every such curve was filed as active; the % refers to the signal ratio)
Procedure, shortened: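 Antagonist mode: compounds added to beta-lactamase reporter HEK293T ER-beta-UAS cells stimulated with E2 (1nM final), 16 hr at 37C. LiveBLAzer B/G FRET substrate, 2 hours room temperature, fluorescence read-out.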

[17] = qHTS assay to identify small molecule agonists of the androgen receptor (AR) signaling pathway in the presence of an antagonist - cell viability counter screen (AID 1259379);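 note: MDA-kb2 human breast cancer cells carrying an MMTV luciferase reporter; series mostly up to about 92 µM; nearly all actives have a fitted effect of over 25% in size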
Procedure, shortened: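 In MDA-kb2 cells (human breast carcinoma, MMTV-luciferase), compounds at 15 concentrations plus 3.0uM nilutamide; 16 hr, 37C, 0% CO2; CellTiter-Fluor fluorescence read for viability.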

[18] = qHTS assay to identify small molecule agonists of the estrogen receptor beta (ER-beta) signaling pathway - cell viability counter screen (AID 1259380); note: nearly all actives have a fitted effect of over 30% in size
Procedure, shortened: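 Viability of ER-beta-UAS-bla HEK293T cells was determined by CellTiter-Glo luminescence following 16 hr treatment with test compounds at 37C.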

[19] = molecular target: Androgen receptor (Homo sapiens) (UniProt P10275); experiment: qHTS assay to identify small molecule antagonists of the androgen receptor (AR) signaling pathway using the MDA cell line in the presence of 0.5 nM R1881 (AID 1259243); note: nearly all actives have a fitted effect of over 50% in size
Chain of Androgen receptor (Homo sapiens) (P10275 whole entry, looked up): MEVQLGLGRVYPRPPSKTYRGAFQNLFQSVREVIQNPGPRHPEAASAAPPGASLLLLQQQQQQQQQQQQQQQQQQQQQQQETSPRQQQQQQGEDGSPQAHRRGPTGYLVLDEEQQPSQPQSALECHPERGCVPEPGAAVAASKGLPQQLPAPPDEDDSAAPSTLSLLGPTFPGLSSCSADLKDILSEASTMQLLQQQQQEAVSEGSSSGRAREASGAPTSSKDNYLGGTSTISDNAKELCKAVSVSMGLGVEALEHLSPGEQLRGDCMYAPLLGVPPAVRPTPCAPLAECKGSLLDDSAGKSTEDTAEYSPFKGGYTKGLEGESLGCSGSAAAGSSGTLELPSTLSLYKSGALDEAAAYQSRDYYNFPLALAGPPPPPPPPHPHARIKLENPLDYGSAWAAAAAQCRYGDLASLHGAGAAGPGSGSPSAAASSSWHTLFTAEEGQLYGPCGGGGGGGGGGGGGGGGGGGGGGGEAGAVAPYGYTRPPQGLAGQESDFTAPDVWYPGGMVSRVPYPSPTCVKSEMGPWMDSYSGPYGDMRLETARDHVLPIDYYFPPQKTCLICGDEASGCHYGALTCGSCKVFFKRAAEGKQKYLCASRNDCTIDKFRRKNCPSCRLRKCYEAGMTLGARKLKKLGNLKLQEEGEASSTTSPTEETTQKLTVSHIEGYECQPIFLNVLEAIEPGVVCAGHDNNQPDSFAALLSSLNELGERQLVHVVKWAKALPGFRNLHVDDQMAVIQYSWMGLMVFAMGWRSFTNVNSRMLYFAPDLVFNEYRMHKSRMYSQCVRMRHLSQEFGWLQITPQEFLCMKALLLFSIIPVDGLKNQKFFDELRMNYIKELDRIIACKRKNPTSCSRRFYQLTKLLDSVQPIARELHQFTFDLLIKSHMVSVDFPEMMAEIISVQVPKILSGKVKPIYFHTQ
Procedure, shortened: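 Inhibition of R1881 (0.5 nM final) induced reporter signal was measured in human MDA-kb2 cells; note the MMTV promoter also responds to GR. Exposure lasted 16 hr at 37C.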

[20] = molecular target: Androgen receptor (Homo sapiens) (UniProt P10275); experiment: qHTS assay to identify small molecule agonists of the androgen receptor (AR) signaling pathway in the presence of an antagonist (AID 1259381; calls by dose curve; note: nearly all actives have a fitted effect of over 15% in size)
Procedure, shortened: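 Here, 15-concentration compound series were pin-transferred onto MDA-kb2 MMTV-luciferase cells already dosed with nilutamide (3.0uM final). After 16hr at 37C, ONE-Glo was added and luminescence read 30min later at room temperature.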

Measured: Potency

Cc1ccc([N+](=O)[O-])cc1C
not listed: [19] | [20]
inactive: all other assays above

CCOP(OCC)OCC
not listed: [15] | [16] | [19] | [20]
inactive: all other assays above

O=[N+]([O-])c1ccc([As](=O)(O)O)cc1
not listed: [15] | [16] | [19] | [20]
inactive: all other assays above

COCCl
16 µM (active) and inactive: [14]
not listed: [8] | [9]
inactive: all other assays above

CON(C)C(=O)Nc1ccc(Cl)c(Cl)c1
inactive and 43.6 µM (active): [1]
active: [9] 27.4 µM and 19.3 µM
not listed: [15] | [16] | [19] | [20]
inactive: all other assays above

CN(C)CCO
not listed: [19] | [20]
inactive: all other assays above

ClCc1cccnc1
not listed: [15] | [16] | [19] | [20]
inactive: all other assays above

CNC(=O)Oc1ccccc1OC(C)C
not listed: [19] | [20]
inactive: all other assays above

Nc1ccc(Br)cc1
43.2 µM (active) and inactive: [14]
not listed: [11] | [16] | [19] | [20]
inactive: all other assays above

C#CCN(C)[C@H](C)Cc1ccccc1
not listed: [9] | [19] | [20]
inactive: all other assays above

O=C(O)c1ccccn1
not listed: [9] | [19] | [20]
inactive: all other assays above

O=[N+]([O-])c1ccccc1
not listed: [19] | [20]
inactive: all other assays above

C=CC(N)=O
not listed: [9] | [15] | [16] | [19] | [20]
inactive: all other assays above

Clc1ccc(Cl)cc1
385 nM (active) and inactive: [14]
not listed: [19] | [20]
inactive: all other assays above

COC(=O)NS(=O)(=O)c1ccc(N)cc1
not listed: [9] | [19] | [20]
inactive: all other assays above

Source: PubChem BioAssay (Tox21)
